Each binder was assayed against AgAbp1 (assay: SPOT peptide array binding signal intensity (averaged, normalized) (arbitrary units (background-subtracted, floor 0; scale differs between SH3 domains)); higher = stronger binding of the SH3 domain to the peptide).
How it was run: (§1)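 Peptides were synthetic 15-mers on cellulose membranes, with every cysteine replaced by serine. They were incubated overnight at 4°C with GST-SH3 domains from four yeast species at 10 μg/ml in TBS-based blocking buffer. Binding signal, the replicate-averaged normalized and background-subtracted spot intensity, is in arbitrary units that differ between domains.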

| Binder | SPOT peptide array binding signal intensity |
| --- | --- |
| KMSRSPPRPPSLKII | 329 |

What follows are binders tested against AgBbc1 in the same assay as above.
How it was run: as §1

| Binder | SPOT peptide array binding signal intensity |
| --- | --- |
| KMSRSPPRPPSLKII | 145 |

What follows are binders tested against AgBem1-D1 in the same assay as above.
How it was run: as §1

| Binder | SPOT peptide array binding signal intensity |
| --- | --- |
| KMSRSPPRPPSLKII | 707 |

These binders were tested against AgBzz1-D1 in the same assay as above.
How it was run: as §1

| Binder | SPOT peptide array binding signal intensity |
| --- | --- |
| KMSRSPPRPPSLKII | 85.5 |

What follows are binders tested against AgBzz1-D2 in the same assay as above.
How it was run: as §1

| Binder | SPOT peptide array binding signal intensity |
| --- | --- |
| KMSRSPPRPPSLKII | 35 |

The binders below were run against AgCyk3 in the same assay as above.
How it was run: as §1

| Binder | SPOT peptide array binding signal intensity |
| --- | --- |
| KMSRSPPRPPSLKII | 4 |

What follows are binders tested against AgFus1 in the same assay as above.
How it was run: as §1

| Binder | SPOT peptide array binding signal intensity |
| --- | --- |
| KMSRSPPRPPSLKII | 180 |

Each binder was assayed against AgHof1 in the same assay as above.
How it was run: as §1

| Binder | SPOT peptide array binding signal intensity |
| --- | --- |
| KMSRSPPRPPSLKII | 17 |

Each binder was assayed against AgHse1 in the same assay as above.
How it was run: as §1

| Binder | SPOT peptide array binding signal intensity |
| --- | --- |
| KMSRSPPRPPSLKII | 99 |

The binders below were run against AgLsb1 in the same assay as above.
How it was run: as §1

| Binder | SPOT peptide array binding signal intensity |
| --- | --- |
| KMSRSPPRPPSLKII | 20 |

Each binder was assayed against AgLsb4 in the same assay as above.
How it was run: as §1

| Binder | SPOT peptide array binding signal intensity |
| --- | --- |
| KMSRSPPRPPSLKII | ≤ 0 |

These binders were tested against AgMyo5 in the same assay as above.
How it was run: as §1

| Binder | SPOT peptide array binding signal intensity |
| --- | --- |
| KMSRSPPRPPSLKII | 10.5 |

Each binder was assayed against AgNbp2 in the same assay as above.
How it was run: as §1

| Binder | SPOT peptide array binding signal intensity |
| --- | --- |
| KMSRSPPRPPSLKII | 1350 |

These binders were tested against AgRvs167 in the same assay as above.
How it was run: as §1

| Binder | SPOT peptide array binding signal intensity |
| --- | --- |
| KMSRSPPRPPSLKII | 4.5 |

What follows are binders tested against AgSho1 in the same assay as above.
How it was run: as §1

| Binder | SPOT peptide array binding signal intensity |
| --- | --- |
| KMSRSPPRPPSLKII | 228 |

Each binder was assayed against AgSla1-D1-D2 in the same assay as above.
How it was run: as §1

| Binder | SPOT peptide array binding signal intensity |
| --- | --- |
| KMSRSPPRPPSLKII | 25 |

What follows are binders tested against AgSla1-D3 in the same assay as above.
How it was run: as §1

| Binder | SPOT peptide array binding signal intensity |
| --- | --- |
| KMSRSPPRPPSLKII | 9.25 |

What follows are binders tested against CaAbp1-D1 in the same assay as above.
How it was run: as §1

| Binder | SPOT peptide array binding signal intensity |
| --- | --- |
| KMSRSPPRPPSLKII | 734 |

The binders below were run against CaAbp1-D2 in the same assay as above.
How it was run: as §1

| Binder | SPOT peptide array binding signal intensity |
| --- | --- |
| KMSRSPPRPPSLKII | 1170 |

Each binder was assayed against CaBbc1 in the same assay as above.
How it was run: as §1

| Binder | SPOT peptide array binding signal intensity |
| --- | --- |
| KMSRSPPRPPSLKII | 564 |

The binders below were run against CaBem1-D1 in the same assay as above.
How it was run: as §1

| Binder | SPOT peptide array binding signal intensity |
| --- | --- |
| KMSRSPPRPPSLKII | 83 |

The binders below were run against CaBzz1-D1 in the same assay as above.
How it was run: as §1

| Binder | SPOT peptide array binding signal intensity |
| --- | --- |
| KMSRSPPRPPSLKII | 1880 |

Each binder was assayed against CaBzz1-D2 in the same assay as above.
How it was run: as §1

| Binder | SPOT peptide array binding signal intensity |
| --- | --- |
| KMSRSPPRPPSLKII | 466 |

These binders were tested against CaCyk3 in the same assay as above.
How it was run: as §1

| Binder | SPOT peptide array binding signal intensity |
| --- | --- |
| KMSRSPPRPPSLKII | 36 |

These binders were tested against CaFus1 in the same assay as above.
How it was run: as §1

| Binder | SPOT peptide array binding signal intensity |
| --- | --- |
| KMSRSPPRPPSLKII | 974 |

These binders were tested against CaHof1 in the same assay as above.
How it was run: as §1

| Binder | SPOT peptide array binding signal intensity |
| --- | --- |
| KMSRSPPRPPSLKII | 0.5 |

Each binder was assayed against CaHse1 in the same assay as above.
How it was run: as §1

| Binder | SPOT peptide array binding signal intensity |
| --- | --- |
| KMSRSPPRPPSLKII | 58.5 |

What follows are binders tested against CaLsb1 in the same assay as above.
How it was run: as §1

| Binder | SPOT peptide array binding signal intensity |
| --- | --- |
| KMSRSPPRPPSLKII | 2.5 |

Each binder was assayed against CaLsb4 in the same assay as above.
How it was run: as §1

| Binder | SPOT peptide array binding signal intensity |
| --- | --- |
| KMSRSPPRPPSLKII | 588 |

Each binder was assayed against CaMyo5 in the same assay as above.
How it was run: as §1

| Binder | SPOT peptide array binding signal intensity |
| --- | --- |
| KMSRSPPRPPSLKII | 44.5 |

Each binder was assayed against CaNbp2 in the same assay as above.
How it was run: as §1

| Binder | SPOT peptide array binding signal intensity |
| --- | --- |
| KMSRSPPRPPSLKII | 1320 |

The binders below were run against CaRvs167 in the same assay as above.
How it was run: as §1

| Binder | SPOT peptide array binding signal intensity |
| --- | --- |
| KMSRSPPRPPSLKII | 68 |

Each binder was assayed against CaRvs167-3 in the same assay as above.
How it was run: as §1

| Binder | SPOT peptide array binding signal intensity |
| --- | --- |
| KMSRSPPRPPSLKII | ≤ 0 |

The binders below were run against CaSho1 in the same assay as above.
How it was run: as §1

| Binder | SPOT peptide array binding signal intensity |
| --- | --- |
| KMSRSPPRPPSLKII | 939 |

Each binder was assayed against CaSla1-D1-D2 in the same assay as above.
How it was run: as §1

| Binder | SPOT peptide array binding signal intensity |
| --- | --- |
| KMSRSPPRPPSLKII | 337 |

These binders were tested against CaSla1-D3 in the same assay as above.
How it was run: as §1

| Binder | SPOT peptide array binding signal intensity |
| --- | --- |
| KMSRSPPRPPSLKII | 258 |

These binders were tested against ScAbp1 in the same assay as above.
How it was run: as §1

| Binder | SPOT peptide array binding signal intensity |
| --- | --- |
| KMSRSPPRPPSLKII | 178 |
